The supplement of paper PMC4371806
Over roughly 1,600 compounds, “plate-normalized OD600 growth (mean of duplicates)” has its median near 0.31; the lowest 2% begin near 0.23. The sample as a whole holds a higher share of the lowest values than the screen did.

System: Escherichia coli BW25113
Test: plate-normalized OD600 growth (mean of duplicates) (OD600 (normalized)); higher = more growth (less inhibition)
Conditions: 10 µM
Experimental: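 E. coli BW25113 in LB (100 µl, 96-well, no shaking) was exposed to 10 µM of each compound (here the ChemBridge subset of a ~30,000-member library) and grown at 37°C for 24 h or 15°C for 48 h, in duplicate. Growth was read as OD600 and the duplicate ODs were normalized across screening plates to correct plate-to-plate variation.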

| Structure (SMILES) | plate-normalized OD600 growth (temperature: 15°C, 48 h) | plate-normalized OD600 growth (temperature: 37°C, 24 h) |
| --- | --- | --- |
| O=C1c2cccc([N+](=O)[O-])c2C(=O)N1n1cnnc1 | 0.258 | 0.629 |
| Cc1cc(C)c(C2C(C#N)=C(N)Oc3n[nH]c(C)c32)c(C)c1 (centres undefined) | 0.218 | 0.621 |
| COc1ccc(Nc2nc(-c3ccc(F)cc3F)cs2)cc1 | 0.251 | 0.633 |
| CCn1c(C)c(C=O)c2cc([N+](=O)[O-])ccc21 | 0.223 | 0.608 |
| CC(=O)c1ccc(OCCOc2ccc(C(C)=O)cc2)cc1 | 0.248 | 0.607 |
| CC(C)(C)NC(=O)c1ccccc1C(=O)NC(C)(C)C | 0.263 | 0.63 |
| O=[N+]([O-])c1ccccc1CNC1C2CC3CC(C2)CC1C3 (centres undefined) | 0.238 | 0.612 |
| Cc1cccc(-c2nc(-c3cccnc3)no2)c1 | 0.244 | 0.605 |
| O=C(NC1CCCCCC1)c1ccc([N+](=O)[O-])cc1 | 0.212 | 0.629 |
| CCN(CC)C(=O)c1ccc([N+](=O)[O-])o1 | 0.247 | 0.627 |
| Cc1ccccc1C(=O)N1CCCCC1CO (centres undefined) | 0.294 | 0.624 |
| Cc1cc(C)n(-c2nc(-c3ccc(F)cc3)cs2)n1 | 0.254 | 0.625 |
| O=C(NC1C[C@@H]1c1ccccc1)[C@@H]1CC1c1ccccc1 (some centres undefined) | 0.272 | 0.63 |
| CSc1nc2sc3c(c2c(=O)n1C)CCCC3 | 0.246 | 0.618 |
| COc1ccc(N2C(=O)CC(N3CCN(c4ccc(F)cc4)CC3)C2=O)cc1 (centres undefined) | 0.24 | 0.59 |
| O=C(Nc1ccccc1F)c1ccc([N+](=O)[O-])o1 | 0.201 | 0.592 |
| Clc1ccccc1N1CCN(Cc2ccc(Br)o2)CC1 | 0.245 | 0.606 |
| Fc1ccc(CN2CCN(c3ccccn3)CC2)c(F)c1 | 0.244 | 0.601 |
| COc1ccc(Cc2ccc(OC)c(N)c2)cc1N | 0.254 | 0.632 |
| COc1cc2c(cc1OC)C(c1cc(OC)c(OC)c(OC)c1)N(C)CC2 (centres undefined) | 0.244 | 0.624 |
| Cc1cc(NO)nc(-c2ccc(Br)cc2)n1 | 0.221 | 0.622 |

| Structure (SMILES) | plate-normalized OD600 growth (temperature: 15°C, 48 h) | plate-normalized OD600 growth (temperature: 37°C, 24 h) |
| --- | --- | --- |
| CCOc1ccc(Br)cc1/C=C(\C#N)c1nc2ccccc2[nH]1 | 0.255 | 0.657 |
| NC(=O)CCC(=O)NC12CC3CC(CC(C3)C1)C2 | 0.227 | 0.599 |
| COc1ccc(CN2CCCN(C)CC2)c(OC)c1 | 0.25 | 0.619 |
| CN1CCCN(Cc2cc(F)ccc2F)CC1 | 0.273 | 0.623 |
| O=C1CCCc2c1nn(-c1ccccc1)[n+]2[O-] | 0.249 | 0.618 |
| NS(=O)(=O)c1ccc(NC(=O)c2ccccc2Cl)cc1 | 0.24 | 0.604 |
| CCC1CCCCN1C(=O)c1cccs1 (centres undefined) | 0.225 | 0.613 |
| N#CC1=C(SCC(=O)Nc2ccc(Br)cc2)NC(=O)C(C#N)C12CCCCC2 (centres undefined) | 0.257 | 0.604 |
| COc1cccc(N2CCN(CC3CC4C=CC3C4)CC2)c1 (centres undefined) | 0.296 | 0.627 |
| CCSc1sc(SC#N)cc1SC#N | 0.207 | 0.614 |
| Cc1cc([N+](=O)[O-])nn1CC(=O)NCC(C)C | 0.264 | 0.617 |
| Cc1ccccc1OCCCCN1CCCCC1 | 0.265 | 0.623 |
| NC1CCCc2c1[nH]c1ccc([N+](=O)[O-])cc21 (centres undefined) | 0.173 | 0.552 |
| O=C(O)CCCC(=O)Nc1ccc(Cl)c(Cl)c1 | 0.247 | 0.602 |
| O=[N+]([O-])c1ccc(N2CCN(Cc3cccs3)CC2)cc1 | 0.22 | 0.599 |
| O=C(Nc1ccncc1)c1ccc(Cl)cc1Cl | 0.263 | 0.623 |
| O=[N+]([O-])c1ccccc1/C=C/CN1CCCCC1CO (centres undefined) | 0.264 | 0.63 |
| CCN(C(=O)Cc1ccccc1)C1CCCCC1 | 0.221 | 0.606 |
| CCC(CO)NC1=C([N+](=O)[O-])C(=O)CC(C)(C)C1 (centres undefined) | 0.282 | 0.666 |
| O=[N+]([O-])c1ccc(-c2nnc(-c3ccccc3Cl)o2)cc1 | 0.244 | 0.601 |
| CC(=O)Nc1ccc(-c2cc(-c3ccc(NC(C)=O)cc3)nc(-c3ccccc3)n2)cc1 | 0.246 | 0.587 |
